# Lassa entry inh: blocks Lassa virus binding to or entry into cells; Lassa virus pseudotype entry inhibition, cell reporter; Potency, µM (highest dose often 37.9 µM), for inactives: at the top dose activity change, negative = inhibition, usual class: inhibitors; 300,000 compounds, 1.2% hits; AID 540256; calls by dose curve; tested in HEK293 cells; also: nearly all actives have a fitted effect of over 50% in size
# FMDV antiviral: blocks foot and mouth disease virus; 410,000 compounds, 1.2% hits; Potency, µM (doses to about 57.9 µM), for the others: at the top dose activity change, negative = inhibition, actives largely listed as inhibitors; AID 1159524; FMDV antiviral cell-based qHTS; calls by dose curve; tested in HEK293T cells; also: read-out not given here; nearly all actives have a fitted effect of over 45% in size
# Vaccinia mCherry: inhibitors of vaccinia virus infection (mCherry reporter signal); Vaccinia virus mCherry reporter infection, fluorescence; Potency, µM (top dose mostly 36.5 µM), for the others: at the highest dose activity change, negative = inhibition, most hits filed as inhibitors; 310,000 compounds, 0.63% hits; calls by dose curve; tested in A549 cells; also: nearly all actives have a fitted effect of over 35% in size
# VACV Venus inh: vaccinia inhibition (Venus reporter); Vaccinia virus Venus reporter expression, fluorescence; Potency, µM (doses to about 36.5 µM), for inactives: at the highest dose activity change, negative = inhibition, actives largely listed as inhibitors; 330,000 compounds, 0.46% hits; AID 720580; calls by dose curve; tested in A549 cells; also: nearly all actives have a fitted effect of over 30% in size
# HCV inhibitor: inhibitors of hepatitis C virus infection; Huh7.5.1 HCVcc-Cre infection, luciferase reporter, 44 h; Potency, µM (titrated, usually from 41.8 µM), without a hit: top-dose activity change, negative = inhibition, hits mostly inhibitors; 340,000 compounds, 3.4% hits; AID 651820; active = well fitted inhibition curve with a large enough effect; inconclusive = small, poorly fitted or top-dose-only effect, or another doubt; inactive = no such curve, though single readings can be large or run the other way
#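 Reporter virus HCVcc-Cre (~0.5 moi) infects cells exposed to compound; seeding density 1,000 cells/well with 4 h settling beforehand. Luminescence, 15 sec read, taken 44 h post-infection following a 15 min RT substrate incubation.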
# MARV entry inh: blocks Marburg virus binding to or entry into cells; Marburg virus pseudotyped entry inhibition, cell reporter; 300,000 compounds, 1.8% hits; Potency, µM (titrated, usually from 37.8 µM), for the others: at the top dose activity change, negative = inhibition, most hits filed as inhibitors; calls by dose curve; tested in HEK293 cells
# An asterisk follows results filed as active; i = inactive; ? = inconclusive; nt = no result shown; [ ] = remark or other dose. Compounds with a hit are over-represented: about 5.3% of the library has one in this group of screens. % is scaled to controls: 0 for no effect and ±100 for the full control effect; potency is read from the fitted curve at half-maximal effect.
SMILES,Lassa entry inh,FMDV antiviral,Vaccinia mCherry,VACV Venus inh,HCV inhibitor,MARV entry inh
COc1cc2c(cc1OC)CN(C(=O)CSc1nc3[nH]ncc3c(=O)n1-c1ccccc1)CC2,nt,-20%,-1%,-21%,11µM*,-4%
Fc1cccc(Nc2ncnc3[nH]ncc23)c1,nt,-19%,nt,nt,-7%,nt
Clc1cccc(-c2nc(NCc3cccnc3)c3ccccc3n2)c1,29%,-2%,nt,nt,2.8µM*,-18%
O=C(NC(Cc1c[nH]c2ccccc12)C(=O)Nc1ccc(F)cc1)c1cccs1 (stereo not given),1.4µM*,-17%,?,13%,-9%,?
COc1cc2ccccc2cc1C(=O)Nc1ccc(Cl)c(-c2nc3ccccc3o2)c1,12%[46.1 µM],-2%,i,-24%,nt,nt
c1cncc(Nc2c3ccccc3nc3ccccc23)c1,1%,-18%,-25%,?,?,?
Cc1ccnc(NC(=O)c2sc3ccccc3c2Cl)c1,?,?,-5%,-11%,-7%,1.6µM*
CCOC(=O)c1c(C)n(OCc2ccccc2)c2ccc3c(no[n+]3[O-])c12,?,nt,i,-4%,7.1µM*,?
O=C(O)c1ccc(N/N=C/c2ccc(-c3ccc(Br)cc3)o2)cc1,?,2%,11µM*,?,8%,?
C#CC(=O)N(c1cc(OC)ccc1OC)C(C(=O)NC1CCCC1)c1cccs1 (stereo not given),3.5µM*,?,11µM*,10µM*,nt,2µM*
CCOc1ccc(S(=O)(=O)N2CCN(c3cccc(C(F)(F)F)c3)CC2)cc1OCC,-18%[46.1 µM],36%,-10%,-14%,nt,5%[46.1 µM]
N#Cc1nc(N)nc(N2CCCCC2)n1,nt,nt,i,-19%,nt,nt
CCOC(=O)c1ccccc1S(=O)(=O)N1CCN(c2nc(-c3cccs3)nc3ccccc23)CC1,nt,nt,i,-10%,nt,nt
CCN(Cc1ccc2c(c1)OCCO2)C(=O)CSc1nc(C)nc2sc(C)c(C)c12,nt,32µM*,nt,nt,?,nt
CC(=O)CCc1ccc(OCC(=O)Nc2cccc(S(=O)(=O)N(C)c3ccccc3)c2)cc1,-1%,-22%,-15%,-16%,-26%,-7%
CC(C)Cn1c(N)c(C(=O)COC(=O)c2ccc(Cl)cc2)c(=O)n(C)c1=O,-14%[46.1 µM],-20%,i,-9%,?,-19%[46.1 µM]
COCCNC(=S)N/N=C/c1ccc(N2CCOCC2)cc1,?,-6%,-24%,-18%,-29%,23µM*
O=C(CN1CCN(c2ccc(F)cc2)CC1)N1N=CCC1c1ccccc1 (stereo not given),1%,nt,i,2%,11µM*,-9%
CCOCCCNC(=O)c1cn(CC)c2ccc(S(=O)(=O)N(C)C3CCCCC3)cc2c1=O,nt,-10%,nt,nt,-8%,nt
Fc1ccc2[nH]c3c(NCc4ccccc4)ncnc3c2c1,-30%,?,?,?,7.9µM*,?
COC(=O)C1=C(N)Oc2cc(C)[nH]c(=O)c2[C@@H]1c1ccncc1,nt,nt,nt,nt,nt,3%
C[N+]1(CC(=O)c2ccc(Cl)cc2)CCOCC1,nt,nt,-10%,-4%,nt,nt
O=S(=O)(Nc1cccc(-c2nnco2)c1)c1ccc(Cl)cc1,nt,14%,nt,nt,12%,nt
O=C(N/N=C/C=C/c1ccccc1[N+](=O)[O-])c1cccs1,9%,21%,-2%,-17%,-12%,?
CCc1ccc(/C=C/c2c[nH]c3ccccc23)[n+](CC)c1,13µM*,?,-22%,-16%,?,?
SMILES,Lassa entry inh,FMDV antiviral,Vaccinia mCherry,VACV Venus inh,HCV inhibitor,MARV entry inh
CN(C(=O)c1cccc(NC(=O)Cc2ccc([N+](=O)[O-])cc2)c1)C1CCCCC1,nt,?,?,?,3.2µM*,nt
CCN1CCN(C(=O)c2ccc(CNS(=O)(=O)c3cccc(OC)c3)cc2)CC1,0%,-6%,-18%,-8%,17%,-1%
CCOc1ccc(CS[C@@H](CC(=O)O)C(=O)O)cc1,nt,nt,nt,nt,nt,8%
CCOc1ccc(CCNC(=O)CCn2ccc3cc(S(=O)(=O)N4CCCC4)ccc32)cc1,nt,-29%,nt,nt,13µM*,nt
CCOC(=O)/C=C/c1cnn(-c2ccccc2)c1,20%,41%,-10%,-6%,-6%,?
CCOC(=O)C1CCCN(C(=O)c2cc(S(=O)(=O)Nc3ccccc3OC)ccc2C)C1 (stereo not given),?,22%,i,-18%,10µM*,13%[46.1 µM]
O=C1OCCC=C1C(O)CCc1ccccc1 (stereo not given),nt,nt,nt,nt,nt,22%[14.2 µM]
O=C(CN1CCOCC1)Nc1ccc(Oc2ccccc2)cc1,14%,20%,nt,nt,-6%,4%
COc1ccc(C(=O)CSc2nnc(Cn3cnc4ccccc43)o2)cc1,-34%,?,nt,nt,2.2µM*,-21%
CCOC(=O)c1ccc(N2C(=O)c3n[nH]c(-c4cccs4)c3C2c2ccc(OCC)cc2)cc1 (stereo not given),?,-28%,?,?,nt,13µM*
Cn1c(N)c(C(=O)COC(=O)/C=C/c2ccc(Cl)cc2Cl)c(=O)n(C)c1=O,5%,40µM*,i,-13%,15%,-5%
O=C(Nc1cccc(-c2csc(Nc3cccc(C(F)(F)F)c3)n2)c1)c1cc([N+](=O)[O-])cc(C(F)(F)F)c1,nt,40µM*,?,-30%,?,nt
Cc1c(C(=O)NCC2COCCO2)cnn1-c1ncc2c(n1)-c1ccccc1CC2 (stereo not given),nt,27%,?,?,nt,nt
C=CCNc1nc(NCc2ccccc2)c(C#N)c2c1CN(C)CC2,2%,?,?,-17%,18µM*,?
O=S(=O)(c1cccs1)N1CCN(c2ccc(O)cc2)CC1,?,-4%,4µM*,-21%,?,?
O=[N+]([O-])c1nn(-c2ccc3c(c2)OCCO3)n(O)c1=Nc1ccc(Cl)cc1,?,nt,-29%,-21%,7.1µM*,?
O=c1[nH]c(CSc2ncccn2)nc2c1cnn2-c1ccccc1,3%,-14%,-18%,-5%,-9%,12%
COc1ccc(C2CC3(CC(C)(C)NC(SC)=N3)Oc3cc(O)cc(C)c32)cc1 (stereo not given),18µM*,-25%,?,-24%,13µM*,10µM*
Cc1ccc(C(=O)c2coc3ccc(O)c(CN4CCN(C)CC4)c23)cc1,-17%,-20%,nt,nt,?,23µM*
COc1ccc(/C=C2\Sc3ccc(C(=O)N4CCCC4)cc3N(C)C2=O)cc1OC,?,14%,-9%,-28%,-15%,?
Cc1cc(NCCCn2ccnc2)n2ncc(-c3ccc(Cl)cc3)c2n1,?,3%,13µM*,?,7.1µM*,?
Cc1c(C(=O)NCC2(N3CCOCC3)CCCCC2)cnn1-c1nccc(-c2ccccc2F)n1,nt,-16%,-19%,-3%,nt,nt
CC(C)Cc1nc2cc(NS(=O)(=O)N(C)C)cc(C(=O)N3CCOCC3)c2n1C,nt,26%,-13%,-5%,nt,nt
Nc1c(-c2ccccc2)c(CSc2nc3ccccc3[nH]2)nn1-c1ccc(Cl)cc1,?,0%,-23%,?,11µM*,?

# Bioassay records from PubChem BioAssay.
